Experimental data taken from PubChem BioAssay.
For some assays here: Results with a measured potency or affinity are listed apart. Activity calls are given as the source filed them. Unless noted, how the calls were made is not given here.

Legend:
[1] = antimalarial activity against Dd2 strain (AID 2302;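 active means growth inhibition above 50% at the single 2 µM test dose, taken to imply half-maximal potency below 2 µM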;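 further: 0% = DMSO untreated growth and 100% = chloroquine plus artemisinin killed control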); settings: P. falciparum Dd2 in RBCs, LDH growth readout, 72 h; at 2 µM; stronger effect = higher value
[2] = HepG2 cytotoxicity, primary screen, cytotoxicity control for P. falciparum antimalarial project, cell-based, ATP luminescence (AID 2303;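 active means inhibition above 50%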;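 further: 0% = DMSO wells and 100% = digitonin-killed cells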); settings: HepG2 viability, 24-48 h, at 10 µM, stronger effect = higher value
[3] = target: L-lactate dehydrogenase (Plasmodium falciparum (isolate CDC / Honduras)) (UniProt Q27743); assay: PfLDH activity inhibition – cell lysate, 3D7 strain, counter-screen for P. falciparum growth inhibition project (AID 2304);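 further: 0% = vehicle and 100% = reference inhibitor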; settings: P. falciparum 3D7 crude extract, LDH APAD/NBT absorbance; at 2 µM; stronger effect = higher value
[4] = inhibition of 3D7 malaria parasite growth – strain 3D7 (AID 2306);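 further: 0% = DMSO wells and 100% = chloroquine plus artemisinin control wells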; settings: P. falciparum 3D7 erythrocytic growth, LDH absorbance, 72 h; at 2 µM; stronger effect = higher value
[5] = target: Calcium-dependent protein kinase 1 (Plasmodium falciparum (isolate 3D7)) (UniProt P62344); assay: PfCDPK1 kinase inhibitors, biochemical, TCAMS library (AID 1159585; cut-off not given, nearly all actives have IC50 up to about 0.98 µM;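 further: inhibitors leave more ATP so luminescence rises with inhibition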); settings: recombinant PfCDPK1, Kinase-Glo ATP depletion luminescence
[6] = target: Plasmodium falciparum protein kinase 6 (PK6, PF3D7_1337100) (UniProt Q8IDW1); assay: PfPK6 kinase inhibitors, biochemical, TCAMS library (AID 1159586); settings: recombinant PfPK6, Kinase-Glo ATP depletion luminescence
[7] = target: Protein kinase 7 (PK7), Plasmodium falciparum 3D7 (PF3D7_0213400) (UniProt Q7YTF7); assay: inhibition of Plasmodium PK7 catalytic activity – biochemical, TCAMS antimalarial set, Kinase-Glo luminescence (AID 1159587); settings: recombinant PfPK7, Kinase-Glo ATP depletion luminescence
[8] = target: Calcium-dependent protein kinase 4 (Plasmodium falciparum (isolate 3D7)) (UniProt Q8IBS5); assay: PfCDPK4 kinase inhibitors, biochemical, TCAMS library (AID 1159588; cut-off not given, nearly all actives have IC50 up to about 0.91 µM); settings: recombinant PfCDPK4, Kinase-Glo ATP depletion luminescence
Calcium-dependent protein kinase 4 (Plasmodium falciparum (isolate 3D7)), sequence (Q8IBS5 whole entry, looked up): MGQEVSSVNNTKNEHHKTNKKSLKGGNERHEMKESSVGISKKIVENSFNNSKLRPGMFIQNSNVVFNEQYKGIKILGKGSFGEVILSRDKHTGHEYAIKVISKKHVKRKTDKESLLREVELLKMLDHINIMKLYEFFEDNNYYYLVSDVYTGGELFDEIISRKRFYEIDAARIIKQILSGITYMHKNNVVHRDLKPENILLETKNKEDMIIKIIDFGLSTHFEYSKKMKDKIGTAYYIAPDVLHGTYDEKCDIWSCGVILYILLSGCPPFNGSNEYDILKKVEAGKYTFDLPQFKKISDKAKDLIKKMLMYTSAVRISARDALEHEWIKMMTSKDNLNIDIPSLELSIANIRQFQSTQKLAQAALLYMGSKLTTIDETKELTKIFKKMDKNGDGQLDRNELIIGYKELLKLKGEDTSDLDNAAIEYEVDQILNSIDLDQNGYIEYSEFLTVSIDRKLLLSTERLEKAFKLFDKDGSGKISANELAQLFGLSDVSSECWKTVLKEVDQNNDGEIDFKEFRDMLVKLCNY

Calcium-dependent protein kinase 1 (Plasmodium falciparum (isolate 3D7)), sequence (P62344 whole entry, looked up): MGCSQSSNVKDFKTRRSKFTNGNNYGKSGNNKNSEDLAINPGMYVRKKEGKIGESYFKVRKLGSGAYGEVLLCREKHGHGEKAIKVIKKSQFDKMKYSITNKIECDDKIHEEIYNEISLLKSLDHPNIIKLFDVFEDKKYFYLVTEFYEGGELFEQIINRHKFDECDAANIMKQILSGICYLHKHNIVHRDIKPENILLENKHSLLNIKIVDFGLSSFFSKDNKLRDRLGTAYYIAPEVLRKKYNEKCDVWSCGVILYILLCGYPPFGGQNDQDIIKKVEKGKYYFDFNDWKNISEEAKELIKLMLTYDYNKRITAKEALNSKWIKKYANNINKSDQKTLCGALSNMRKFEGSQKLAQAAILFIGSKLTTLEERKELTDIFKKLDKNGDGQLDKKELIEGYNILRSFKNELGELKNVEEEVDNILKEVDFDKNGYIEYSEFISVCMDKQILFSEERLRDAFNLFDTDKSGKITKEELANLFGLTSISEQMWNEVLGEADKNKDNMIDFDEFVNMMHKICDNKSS
L-lactate dehydrogenase (Plasmodium falciparum (isolate CDC / Honduras)), sequence (Q27743 whole entry, looked up): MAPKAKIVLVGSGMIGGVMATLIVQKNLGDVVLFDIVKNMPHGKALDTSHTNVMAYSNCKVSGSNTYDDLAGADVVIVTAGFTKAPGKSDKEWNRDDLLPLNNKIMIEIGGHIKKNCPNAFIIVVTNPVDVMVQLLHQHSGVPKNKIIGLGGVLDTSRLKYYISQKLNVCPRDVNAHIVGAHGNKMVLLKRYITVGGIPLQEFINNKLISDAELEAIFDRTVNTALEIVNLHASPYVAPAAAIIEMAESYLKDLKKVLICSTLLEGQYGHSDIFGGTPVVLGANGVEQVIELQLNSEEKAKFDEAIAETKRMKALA
Protein kinase 7 (PK7), Plasmodium falciparum 3D7 (PF3D7_0213400), sequence (Q7YTF7 1-343): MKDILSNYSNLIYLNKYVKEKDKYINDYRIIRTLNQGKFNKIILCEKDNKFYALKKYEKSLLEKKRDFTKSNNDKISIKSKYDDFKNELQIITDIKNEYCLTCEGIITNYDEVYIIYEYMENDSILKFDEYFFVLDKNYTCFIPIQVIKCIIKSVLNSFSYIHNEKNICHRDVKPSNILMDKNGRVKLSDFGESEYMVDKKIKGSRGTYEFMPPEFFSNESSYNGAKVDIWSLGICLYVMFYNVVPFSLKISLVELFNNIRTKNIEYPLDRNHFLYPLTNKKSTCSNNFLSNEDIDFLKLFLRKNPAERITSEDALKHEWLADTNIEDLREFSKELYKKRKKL
Plasmodium falciparum protein kinase 6 (PK6, PF3D7_1337100), sequence (Q8IDW1 1-305): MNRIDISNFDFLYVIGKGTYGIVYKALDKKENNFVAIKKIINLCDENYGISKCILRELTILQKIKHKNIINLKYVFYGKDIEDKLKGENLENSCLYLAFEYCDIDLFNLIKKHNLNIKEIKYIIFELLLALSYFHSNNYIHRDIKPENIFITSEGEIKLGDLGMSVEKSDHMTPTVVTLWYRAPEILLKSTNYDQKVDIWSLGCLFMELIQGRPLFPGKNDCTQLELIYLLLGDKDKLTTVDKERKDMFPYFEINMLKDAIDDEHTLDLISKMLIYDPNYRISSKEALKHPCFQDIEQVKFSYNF

SMILES	growth inhibition [1]	inhibition [2]	inhibition [3]	growth inhibition [4]	outcome [5]	outcome [6]	outcome [7]	outcome [8]
COc1ccc2nccc(NN=Cc3ccccc3[N+](=O)[O-])c2c1	100% (active)	67% (active)	-2% (inactive)	100% (active)	inactive	inactive	inactive	inactive
CN(C)CCn1cc(C(=O)c2cc(Cl)ccc2O)cc1-c1nc2ccccc2c(=O)[nH]1	87% (active)	16% (inactive)	-3% (inactive)	99% (active)	inactive	inactive	inactive	inactive
Clc1ccc2c(NCc3ccccn3)ccnc2c1	99% (active)	0% (inactive)	-4% (inactive)	99% (active)	inactive	inactive	inactive	inactive
O=C(CCN1CCCCC1)Nc1ccc(Nc2nccc(NCC(O)c3ccccc3)n2)cc1 (stereo not given)	60% (active)	18% (inactive)	-1% (inactive)	102% (active)	inactive	inactive	inactive	inactive
COc1ccc2nccc([C@@H](O)CN3CCC(NCc4cc5ccc(C#N)cc5[nH]4)CC3)c2c1	39% (inactive)	31% (inactive)	0% (inactive)	100% (active)	inactive	inactive	inactive	inactive
CC(=O)Nc1ccc(CN2CCC(NC(=O)c3ccc(-c4cccc(C(F)(F)F)c4)s3)CC2)cc1	16% (inactive)	35% (inactive)	-3% (inactive)	100% (active)	inactive	inactive	inactive	inactive
NC(=O)c1cccc(Nc2nccc(Nc3ccc(Oc4cccc(Cl)c4)c(Cl)c3)n2)c1	12% (inactive)	-3% (inactive)	1% (inactive)	93% (active)	inactive	inactive	inactive	inactive
O=C(Nc1ccccc1O)c1ccc(S(=O)(=O)c2ccc(Cl)cc2)cc1	85% (active)	18% (inactive)	-7% (inactive)	90% (active)	inactive	inactive	inactive	inactive
COc1ccccc1C1CCN(C2CCC(NC(=O)/C=C/c3cccc(Cl)c3)CC2)CC1 (stereo not given)	20% (inactive)	54% (active)	3% (inactive)	92% (active)	inactive	inactive	inactive	inactive
CCC[C@@H]([C@@H](CC1CCC(C)CC1)C(=O)N[C@@H](CCCCNC(=O)c1ccccn1)C(=O)Nc1nccs1)N(O)C=O (stereo not given in full)	79% (active)	25% (inactive)	-1% (inactive)	101% (active)	inactive	inactive	inactive	inactive
NC(=O)c1cnc2cc(-c3ccncc3)cc(Nc3ccc(NC(=O)C4CCCCC4)cc3)c2c1	99% (active)	58% (active)	0% (inactive)	98% (active)	inactive	inactive	inactive	inactive
CC(C)Cc1ccc(N2CCN(CCCCNC(=O)c3ccc(NC(=O)c4cc(C(F)(F)F)cc(C(F)(F)F)c4)cc3)CC2)cc1	100% (active)	15% (inactive)	-3% (inactive)	100% (active)	inactive	inactive	inactive	inactive
CC(C)c1ccc(CN2CCC(CNC(=O)c3cc(-c4ccccc4F)cs3)C2)cc1 (stereo not given)	29% (inactive)	32% (inactive)	5% (inactive)	101% (active)	inactive	inactive	inactive	inactive
NC(N)=NC(=O)Nc1cc(Br)c(Cl)c(Br)c1	83% (active)	0% (inactive)	4% (inactive)	101% (active)	inactive	inactive	inactive	inactive
Cc1cccc2[nH]c(-c3ccc(-c4ccc(CN5CCOCC5)cc4)cc3)nc12	86% (active)	29% (inactive)	0% (inactive)	92% (active)	inactive	inactive	inactive	inactive
COc1cc2nc(NCCc3ccccc3)nc(NCc3cc(C)no3)c2cc1OC	100% (active)	5% (inactive)	-3% (inactive)	99% (active)	inactive	inactive	inactive	inactive
CCOc1ccc(Br)cc1/C=C/C(=O)Nc1ccc(C2CCN(C)CC2)cc1	71% (active)	30% (inactive)	-2% (inactive)	100% (active)	inactive	inactive	inactive	inactive
Cc1cccc2[nH]c(-c3ccc(-c4ccc(CNCc5ccc(CN)cc5)cc4)cc3)nc12	46% (inactive)	14% (inactive)	-4% (inactive)	100% (active)	inactive	inactive	inactive	inactive
COc1ccc2nccc([C@@H](O)CN3CCC(NCc4cc5cc([N+](=O)[O-])ccc5[nH]4)CC3)c2c1	57% (active)	29% (inactive)	4% (inactive)	99% (active)	inactive	inactive	inactive	inactive
Cc1cccc2[nH]c(-c3cccc(-c4cccc(NC(=O)c5cccnc5Cl)c4)c3)nc12	32% (inactive)	-1% (inactive)	0% (inactive)	97% (active)	inactive	inactive	inactive	inactive

SMILES	growth inhibition [1]	inhibition [2]	inhibition [3]	growth inhibition [4]	outcome [5]	outcome [6]	outcome [7]	outcome [8]
COc1cc(NC(=O)/C=C/c2cc3ccccc3n2C)ccc1OCCN(C(C)C)C(C)C	68% (active)	16% (inactive)	4% (inactive)	99% (active)	inactive	inactive	inactive	inactive
Cc1cccc2[nH]c(-c3ccc(-c4ccc(CN5CCN(c6ccncc6)CC5)cc4)cc3)nc12	100% (active)	98% (active)	3% (inactive)	102% (active)	inactive	inactive	inactive	inactive
COc1cc(Nc2nccc(N3CCC(NC(=O)c4cc5ccccc5s4)C3)n2)cc(OC)c1OC (stereo not given)	50% (active)	2% (inactive)	2% (inactive)	96% (active)	inactive	inactive	inactive	inactive
Cc1cc(C)n(-c2nc(Nc3cccc(C(F)(F)F)c3)nc(-n3nc(C)cc3C)n2)n1	88% (active)	-8% (inactive)	-6% (inactive)	99% (active)	inactive	inactive	inactive	inactive
COc1cc(C)nc2ccc(NC(=O)Nc3ccc4nc(C)cc(OC)c4c3)cc12	83% (active)	79% (active)	-7% (inactive)	102% (active)	inactive	inactive	inactive	inactive
CC(=O)Nc1ncc(C(=O)Nc2ccc(-c3cccc(-c4nc5ccc(C(F)(F)F)cc5[nH]4)c3)cc2)s1	92% (active)	79% (active)	3% (inactive)	101% (active)	inactive	inactive	inactive	inactive
Cc1cc(C)c(C)c(S(=O)(=O)N2CCCCC(c3ccc(F)c(F)c3)=N2)c1C	60% (active)	5% (inactive)	-3% (inactive)	86% (active)	inactive	inactive	inactive	inactive
Cc1c(CNCCCNc2nc3ccccc3[nH]2)sc(C(F)F)c1Br	5% (inactive)	9% (inactive)	2% (inactive)	102% (active)	inactive	inactive	inactive	inactive
O=C(/C=C/c1ccc(Cl)c(Cl)c1)NCCCCCN1CCN(C(=O)Nc2cccc(F)c2)CC1	1% (inactive)	12% (inactive)	-1% (inactive)	91% (active)	inactive	inactive	inactive	inactive
COc1ccc(NC(=O)NC2CCN(CCCCCNC(=O)/C=C/c3ccc(Cl)c(Cl)c3)C2)c(OC)c1 (stereo not given)	9% (inactive)	24% (inactive)	-3% (inactive)	96% (active)	inactive	inactive	inactive	inactive
Cc1cc(-c2cccc(CNC3CCN(C)CC3)c2)ccc1S(=O)(=O)NCCN1CCCC1	0% (inactive)	18% (inactive)	0% (inactive)	100% (active)	inactive	inactive	inactive	inactive
O=S(=O)(Nc1ccc(CCN2CCCCC2CCN2CCCC2)cc1)c1cccc2cccnc12 (stereo not given)	0% (inactive)	20% (inactive)	1% (inactive)	100% (active)	inactive	inactive	inactive	inactive
COc1cccc(C(=O)NCCc2cccc(Cl)c2)c1OCc1ccccc1	-1% (inactive)	-1% (inactive)	1% (inactive)	85% (active)	inactive	inactive	inactive	inactive
Oc1cccc(Nc2nc(NCc3ccco3)c3ccccc3n2)c1	74% (active)	9% (inactive)	0% (inactive)	103% (active)	inactive	inactive	inactive	inactive
COc1cc(Cc2cnc(N)nc2N)cc(OCC(C)(C)C(=O)O)c1OC	-4% (inactive)	-3% (inactive)	-2% (inactive)	89% (active)	inactive	inactive	inactive	inactive
CCC(C)c1ccc(Nc2nc(C)cc(N(CC)CCCN3CCCCC3)n2)cc1 (stereo not given)	83% (active)	55% (active)	-7% (inactive)	101% (active)	inactive	inactive	inactive	inactive
COc1ccc(-c2csc3ncnc(Cl)c23)cc1OC	84% (active)	-25% (inactive)	4% (inactive)	93% (active)	inactive	inactive	inactive	inactive
NC1CCN(Cc2ccc(-c3ccc(-c4nc5ccc(F)cc5[nH]4)cc3)cc2)C1 (stereo not given)	99% (active)	41% (inactive)	-3% (inactive)	98% (active)	inactive	inactive	inactive	inactive
CN(C)Cc1cccc(-c2ccc(NC(=O)c3ccc4c(=O)n(CC5CCCO5)cnc4c3)cc2)c1 (stereo not given)	14% (inactive)	28% (inactive)	0% (inactive)	97% (active)	inactive	inactive	inactive	inactive
O=C(c1cc(-c2cccs2)[nH]n1)N1CCN(S(=O)(=O)c2ccc(Br)cc2)CC1	95% (active)	-6% (inactive)	3% (inactive)	93% (active)	inactive	inactive	inactive	inactive
